PubChem BioAssay (EPA / NIEHS)
Values joined by “and” are separate entries in the source; they are usually repeats but may differ in a detail not shown here. Equal entries are not always repeated. Results filed as inconclusive are left out. The source holds several records for some structures; these can differ, active in one and inactive in another. Active and inactive are the calls of the source. The calls were made as follows, unless noted: active = hit-call score of the fitted dose curve at least 0.9, where 1 is the maximum; inactive = score below 0.9.

Tests used:
[1] = read-out: Interleukin-8 (IL8), CXCL8 (gene 3576); assay: BSK_3C_IL8: BioMAP Diversity Plus: 3C Assay for Interleukin-8 (IL8) Biomarker Activity (AID 2283020); conditions: primary human endothelial cells (HUVEC); actives raise or lower the signal
Outline: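 Primary human umbilical vein endothelial cells were dosed for 24 h. IL-8 was quantified by ELISA and fitted bidirectionally against DMSO. Cytotoxicity was assessed in parallel cultures by SRB staining at 560 nm.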

[2] = read-out: Monokine induced gamma interferon (MIG), CXCL9 (gene 4283); assay: BSK_3C_MIG: BioMAP Diversity Plus: 3C Assay for Monokine induced gamma interferon (MIG) Biomarker Activity (AID 2283021); conditions: primary human endothelial cells (HUVEC); actives raise or lower the signal;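 as to AC50: MIG protein level measured by immunoassay in the treated endothelial cultures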
Outline: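 HUVEC primary endothelial cultures dosed with chemical; MIG quantified by ELISA at 24 h. Data fitted bidirectionally against DMSO control, with parallel SRB total-protein staining for cytotoxicity.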

[3] = biological target: human Vitamin D Receptor (VDR), VDR (gene 7421) (UniProt P11473); assay: ATG_VDR_TRANS: Attagene TRANS-FACTORIAL HepG2 Assay for human Vitamin D Receptor (VDR) (AID 2283022; active = hit-call score of the fitted dose curve at least 0.9, where 1 is the maximum)
human Vitamin D Receptor (VDR), VDR (gene 7421), sequence (P11473 whole entry, looked up, the tested form may be a part): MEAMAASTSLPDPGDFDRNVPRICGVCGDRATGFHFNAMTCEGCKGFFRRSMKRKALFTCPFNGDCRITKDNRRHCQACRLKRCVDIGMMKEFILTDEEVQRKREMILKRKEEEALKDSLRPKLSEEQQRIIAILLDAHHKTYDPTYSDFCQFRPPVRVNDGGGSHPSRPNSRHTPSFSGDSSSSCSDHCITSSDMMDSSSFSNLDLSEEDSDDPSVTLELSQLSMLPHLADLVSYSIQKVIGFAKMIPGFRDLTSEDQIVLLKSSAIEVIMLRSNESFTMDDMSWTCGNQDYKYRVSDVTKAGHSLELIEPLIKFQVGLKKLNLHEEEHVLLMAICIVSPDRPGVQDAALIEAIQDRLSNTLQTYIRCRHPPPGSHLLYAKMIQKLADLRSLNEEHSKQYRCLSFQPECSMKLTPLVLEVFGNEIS
Outline: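 Fluorescence of labelled reporter cDNA fragments, resolved by capillary electrophoresis, gives mRNA induction after 24 h treatment of HepG2 cells carrying transfected Gal4-fusion reporter units. Activity is fitted in the positive direction with DMSO as baseline.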

[4] = read-out: Matrix Metallopeptidase 1 (MMP1), MMP1 (gene 4312); assay: BSK_BE3C_MMP1: BioMAP Diversity Plus: BE3C Assay for Matrix Metallopeptidase 1 (MMP1) Biomarker Activity (AID 2283024); conditions: primary human bronchial epithelial cells; actives raise or lower the signal
Outline: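 Human primary bronchial epithelial cells (BE3C system) dosed for 24 h; MMP-1 quantified by ELISA. Bidirectional fit against DMSO; cytotoxicity tracked in parallel cultures by SRB total-protein staining.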

[5] = read-out: Pselectin, SELP (gene 6403); assay: BSK_4H_Pselectin: BioMAP Diversity Plus: 4H Assay for Pselectin Biomarker Activity (AID 2283026); conditions: primary human endothelial cells (HUVEC); actives raise or lower the signal
Outline: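 Primary human umbilical vein endothelial cells were treated 24 h, and cell-surface P-selectin was then quantified by ELISA. Bidirectional fit versus DMSO; cytotoxicity checked in parallel cultures by SRB total-protein staining.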

[6] = BSK_4H_SRB: Viability Assessment in the BioMAP Diversity Plus: 4H Assay (AID 2283027); conditions: primary human endothelial cells (HUVEC);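 also: cells exposed to compound for 24 h before staining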;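 as to AC50: curves fitted both ways versus DMSO so AC50 may be loss or gain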
Outline: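 Absorbance at 560 nm of SRB-stained total protein served as the viability read-out in confluent primary human umbilical vein endothelium 24 h after chemical treatment. Curves were fitted bidirectionally against DMSO as negative control.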

[7] = BSK_BE3C_SRB: Viability Assessment in the BioMAP Diversity Plus: BE3C Assay (AID 2283028); conditions: primary human bronchial epithelial cells
Outline: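 Overt cytotoxicity was assessed as total protein in confluent human primary bronchial epithelial cultures 24 h after chemical addition, using 0.1% sulforhodamine B staining read at 560 nm.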

[8] = read-out: Thrombomodulin, THBD (gene 7056); assay: BSK_3C_Thrombomodulin: BioMAP Diversity Plus: 3C Assay for Thrombomodulin Biomarker Activity (AID 2283029); conditions: primary human endothelial cells (HUVEC); actives raise or lower the signal
Outline: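 Human umbilical vein endothelial cells were exposed to chemicals for 24 h; cell-surface thrombomodulin quantified by ELISA, with bidirectional fitting against DMSO baseline.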

[9] = read-out: Urokinase-type plasminogen activator receptor (uPAR), PLAUR (gene 5329); assay: BSK_4H_uPAR: BioMAP Diversity Plus: 4H Assay for Urokinase-type plasminogen activator receptor (uPAR) Biomarker Activity (AID 2283030); conditions: primary human endothelial cells (HUVEC); actives raise or lower the signal
Outline: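 Chemicals are dosed onto human vascular endothelial primary cells (umbilical vein). After 24 h, uPAR is read by ELISA. Gain or loss of signal is fitted relative to DMSO.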

[10] = read-out: Vascular endothelial growth factor receptor 2 (Homo sapiens) (UniProt P35968); assay: BSK_4H_VEGFRII: BioMAP Diversity Plus: 4H Assay for Vascular endothelial growth factor receptor 2 (VEGFR2) Biomarker Activity (AID 2283031); conditions: primary human endothelial cells (HUVEC); actives raise or lower the signal;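 as to AC50: cell-surface VEGFR2 protein level quantified by ELISA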
Outline: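 VEGFRII levels on human vascular endothelial primary cells were determined by ELISA at 24 hours post-dosing, with gain- or loss-of-signal fitted against DMSO controls.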

[11] = read-out: Human Leukocyte Antigen - DR isotype (HLADR), HLA-DRA (gene 3122); assay: BSK_BE3C_HLADR: BioMAP Diversity Plus: BE3C Assay for Human Leukocyte Antigen - DR isotype (HLADR) Biomarker Activity (AID 2283032); conditions: primary human bronchial epithelial cells; actives raise or lower the signal
Outline: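 Human primary bronchial epithelial cells (BE3C system) exposed to compound for 24 hours; cell-surface HLA-DR measured by ELISA, fitted bidirectionally relative to DMSO. Total protein by SRB in parallel cultures tracked cytotoxicity.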

[12] = read-out: Vascular cell adhesion molecule 1 (VCAM1), VCAM1 (gene 7412); assay: BSK_4H_VCAM1: BioMAP Diversity Plus: 4H Assay for Vascular cell adhesion molecule 1 (VCAM1) Biomarker Activity (AID 2283033); conditions: primary human endothelial cells (HUVEC); actives raise or lower the signal
Outline: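 Primary human umbilical vein endothelial cells, 4H stimulation system, treated for 24 h; cell-surface VCAM-1 quantified by ELISA. Bidirectional fitting against DMSO; cytotoxicity tracked by SRB total-protein staining in parallel cultures.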

[13] = read-out: Monokine induced gamma interferon (MIG), CXCL9 (gene 4283); assay: BSK_BE3C_MIG: BioMAP Diversity Plus: BE3C Assay for Monokine induced gamma interferon (MIG) Biomarker Activity (AID 2283035); conditions: primary human bronchial epithelial cells; actives raise or lower the signal;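 also: MIG protein measured by ELISA in BE3C cultures after 24 h of dosing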
Outline: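 MIG level was determined by ELISA after 24 h chemical treatment of primary human bronchial epithelial cells. Values were fitted bidirectionally with DMSO as the negative control and activity baseline.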

[14] = read-out: Transforming growth factor beta 1 (TGFb1), TGFB1 (gene 7040); assay: BSK_BE3C_TGFb1: BioMAP Diversity Plus: BE3C Assay for Transforming growth factor beta 1 (TGFb1) Biomarker Activity (AID 2283036); conditions: primary human bronchial epithelial cells; actives raise or lower the signal
Outline: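 Primary human bronchial epithelial cells dosed with chemical; TGF-b1 measured by ELISA 24 h after dosing. Bidirectional curve fitting against DMSO negative control; SRB total-protein staining in parallel cultures gauged cytotoxicity.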

[15] = read-out: Plasminogen activator inhibitor-1 (PAI1), SERPINE1 (gene 5054); assay: BSK_BE3C_PAI1: BioMAP Diversity Plus: BE3C Assay for Plasminogen activator inhibitor-1 (PAI1) Biomarker Activity (AID 2283037); conditions: primary human bronchial epithelial cells; actives raise or lower the signal
Outline: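 Primary human bronchial epithelial cells (BE3C system) exposed 24 h; PAI-1 quantified by ELISA. Parallel sulforhodamine B staining of total protein flags cytotoxicity. Bidirectional fit versus DMSO.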

[16] = read-out: urokinase plasminogen activator (uPA), PLAU (gene 5328); assay: BSK_BE3C_uPA: BioMAP Diversity Plus: BE3C Assay for urokinase plasminogen activator (uPA) Biomarker Activity (AID 2283038); conditions: primary human bronchial epithelial cells; actives raise or lower the signal
Outline: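 Measured by ELISA: uPA from human primary bronchial epithelial cells 24 h after chemical treatment. Values derive from bidirectional curve fitting with DMSO serving as negative control. Total protein by SRB staining in parallel wells flagged overt cytotoxicity.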

[17] = read-out: Urokinase-type plasminogen activator receptor (uPAR), PLAUR (gene 5329); assay: BSK_BE3C_uPAR: BioMAP Diversity Plus: BE3C Assay for Urokinase-type plasminogen activator receptor (uPAR) Biomarker Activity (AID 2283039); conditions: primary human bronchial epithelial cells; actives raise or lower the signal;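 also: uPAR protein level measured by ELISA on the cells; cells exposed to compound for one day before measurement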
Outline: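 Primary human bronchial epithelial cells dosed for 24 h; uPAR quantified by ELISA with bidirectional fitting against DMSO. Overt cytotoxicity assessed in parallel cultures by SRB total-protein staining (0.1% SRB, 560 nm).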

[18] = read-out: Interleukin-6 (IL6), IL6 (gene 3569); assay: BSK_CASM3C_IL6: BioMAP Diversity Plus: CASM3C Assay for Interleukin-6 (IL6) Biomarker Activity for (AID 2283040); conditions: primary human coronary artery smooth muscle cells; actives raise or lower the signal
[19] = read-out: Interferon-gamma inducible Protein 10 (IP10), CXCL10 (gene 3627); assay: BSK_BE3C_IP10: BioMAP Diversity Plus: BE3C Assay for Interferon-gamma inducible Protein 10 (IP10) Biomarker Activity (AID 2283034); conditions: primary human bronchial epithelial cells; actives raise or lower the signal
Outline: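 Primary human bronchial epithelial cells, with IP-10 measured by ELISA 24 hours after chemical dosing. Bidirectional fit against DMSO; cytotoxicity checked by SRB total protein staining in parallel cultures.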

[20] = BSK_3C_SRB: Viability Assessment in the BioMAP Diversity Plus: 3C Assay (AID 2283023); conditions: primary human endothelial cells (HUVEC);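 also: cells read 24 h after compound dosing; fitted both ways against DMSO so a hit may be signal rise or drop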
Outline: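 Cells were dosed with chemical, cultured 24 h, fixed with 10% TCA, stained with 0.1% SRB and read at 560 nm. Human umbilical vein endothelium was used; DMSO served as negative control and baseline.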

Measured: AC50

c1ccc2c(c1)-c1ccc3ccc4cccc5cc-2c1c3c45
active: [9] 10 µM | [11] 2.57 µM | [12] 3.53 µM
not listed: [19] | [20]
inactive: all other assays above

CC(=O)CCC=C(C)CCC=C(C)C
active: [12] 28.9 µM
not listed: [1] | [3] | [19] | [20]
inactive: all other assays above

CC(=O)OC(C)(C)C1CC=C(C)CC1 (stereo not drawn)
active: [5] 31.2 µM | [6] 31 µM | [9] 30.8 µM | [10] 31.6 µM | [11] 35.4 µM | [12] 35 µM | [19] 31.5 µM
not listed: [1] | [3] | [20]
inactive: all other assays above

CC1=CC(C)C(C=O)C(C)C1 (stereo not drawn) (tested in a mixture with another compound)
not listed: [1] | [3] | [20]
inactive: all other assays above

CCCCN(CCO)CCO
not listed: [14] | [19] | [20]
inactive: all other assays above

O=C(O)C(F)(F)C(F)(F)C(F)(F)C(F)(F)C(F)(F)C(F)(F)C(F)(F)C(F)F
inactive: [2] | [5] | [6] | [7] | [8] | [9] | [10] | [12] | [13] | [15] | [16] | [17] | [18]
active: [4] 11.5 µM and 35.9 µM | [5] 19.5 µM | [11] 12.5 µM and 3.23 µM

COc1ccccc1NC(=O)CC(C)=O
not listed: [1] | [3] | [19] | [20]
inactive: all other assays above

COC(=O)c1ccc(C(=O)OC)cc1
not listed: [1] | [19] | [20]
inactive: all other assays above

c1ccc(Sc2ccccc2)cc1
inactive: [2] | [7] | [10] | [13] | [17] | [18]
active: [1] 20 µM | [4] 16 nM | [5] 29.6 µM | [6] 31.1 µM | [8] 20 µM | [9] 32.7 µM | [11] 29.9 µM | [12] 31.3 µM | [14] 20 µM | [15] 28.1 µM | [16] 25.6 µM

OCC(F)(OC(F)(F)C(F)(OC(F)(F)C(F)(F)C(F)(F)F)C(F)(F)F)C(F)(F)F (stereo not drawn)
inactive: [2] | [4] | [5] | [7] | [9] | [10] | [11] | [12] | [13] | [15] | [16] | [17] | [18]
active: [2] 3.71 µM | [4] 2540 nM | [5] 4.38 µM | [6] 5.19 µM and 3.7 µM | [8] 4.76 µM and 2.31 µM | [11] 5.06 µM | [12] 2.41 µM

CCn1cc(C(=O)O)c(=O)c2ccc(C)nc21
not listed: [1] | [14] | [19]
inactive: all other assays above
